Reference: PubChem BioAssay (NCATS)
Results filed as inconclusive are left out. A call without a number means that no potency is given here. Active and inactive are the calls of the source. Calls come from the whole dose curve; as a rule, active = well fitted curve in the direction sought with a large enough effect; inconclusive = small, poorly fitted or top-dose-only effect, or another doubt; inactive = no such curve, though single readings can be large; an effect the other way counts as inactive or inconclusive.

These compounds were tested against D(1A) dopamine receptor (Homo sapiens) (UniProt P21728) (assay: HTS Assay for Allosteric Agonists of the Human D1 Dopamine Receptor: Primary Screen for Potentiators (AID 488982)). Conditions: HEK293 T-REx D1 inducible cells, calcium flux, kinetic fluorescence; series mostly up to 8.37 µM.
Sequence of D(1A) dopamine receptor (Homo sapiens) (P21728 whole entry, looked up): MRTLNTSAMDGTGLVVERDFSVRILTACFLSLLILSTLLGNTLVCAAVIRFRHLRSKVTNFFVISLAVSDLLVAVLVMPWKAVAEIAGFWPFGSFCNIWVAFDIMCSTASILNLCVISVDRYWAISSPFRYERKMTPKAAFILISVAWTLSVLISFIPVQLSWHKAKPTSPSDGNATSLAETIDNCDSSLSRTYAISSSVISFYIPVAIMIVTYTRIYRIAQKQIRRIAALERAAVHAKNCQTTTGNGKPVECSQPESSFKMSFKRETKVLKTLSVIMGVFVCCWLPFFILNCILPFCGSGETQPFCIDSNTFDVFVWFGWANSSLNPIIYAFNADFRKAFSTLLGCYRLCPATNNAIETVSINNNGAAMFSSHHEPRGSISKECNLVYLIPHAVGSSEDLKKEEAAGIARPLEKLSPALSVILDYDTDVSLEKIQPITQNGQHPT
In short: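 Calcium flux in an inducible, force-coupled HEK293 Trex D1 line (overnight at 30 C): agonist mode is the 180 s kinetic read after compound; potentiator mode is the following 180 s read after dopamine at EC20.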
In the case of `O=C1NC(=O)C(c2ccccc2)(c2ccccc2)N1`, the outcome is reported as “inactive”. In the case of `COc1ccc(Cc2nccc3cc(OC)c(OC)cc23)cc1OC`, the outcome is reported as “inactive”. For `COc1ccccc1N1CCN(CCCNc2cc(=O)n(C)c(=O)n2C)CC1`, the outcome was “inactive”. With `CCCCCN(C)CCC(O)(P(=O)(O)O)P(=O)(O)O` the outcome was “inactive”. With `COC(=O)[C@@H]1[C@H]2C[C@H]3c4[nH]c5ccccc5c4CCN3C[C@@H]2CC[C@@H]1O` the outcome was “inactive”. In the case of `CCN(CC)CCNC(=O)c1ccc(N)cc1`, the outcome is reported as “inactive”. With `O=C(NCCN1CCOCC1)c1ccc(Cl)cc1` the outcome was “inactive”. For `CC(=O)CCCCn1c(=O)c2c(ncn2C)n(C)c1=O`, the outcome was “inactive”. In the case of `CC(=O)c1ccc(S(=O)(=O)NC(=O)NC2CCCCC2)cc1`, the outcome is reported as “inactive”. With `CCN(CC)C(=O)c1ccc(O)c(OC)c1` the outcome was “inactive”. With `O=C(O)CCc1nc(-c2ccccc2)c(-c2ccccc2)o1` the outcome was “inactive”. `CCN(CC)CCOC(=O)c1ccc(N)cc1` was tested, and the outcome was “inactive”. For `CN(C)CCC(c1ccccc1)c1ccccn1` (centres undefined), the outcome was “inactive”. For `CC(C)NCC(O)COc1cccc2[nH]ccc12` (centres undefined), the outcome was “inactive”. `CCN1CCC[C@H]1CNC(=O)c1cc(S(N)(=O)=O)ccc1OC` was tested, and the outcome was “inactive”. For `C[N+](C)(C)CCCCCC[N+](C)(C)C`, the outcome was “inactive”. For `Cc1cccc(C)c1OCC(C)N` (centres undefined), the outcome was “inactive”. `CCCNC(=O)NS(=O)(=O)c1ccc(Cl)cc1` was tested, and the outcome was “inactive”. In the case of `O=C1NCC2(CCN(CCc3ccccc3)CC2)O1`, the outcome is reported as “inactive”. With `NCCS` the outcome was “inactive”. `NC(N)=Nc1nc(CSCC/C(N)=N/S(N)(=O)=O)cs1` was tested, and the outcome was “inactive”. In the case of `Clc1ccc(Cn2c(CN3CCCC3)nc3ccccc32)cc1`, the outcome is reported as “inactive”.

Each compound was assayed against D(1A) dopamine receptor (Homo sapiens) (UniProt P21728) (assay: HTS Assay for Allosteric Agonists of the Human D1 Dopamine Receptor: Primary Screen for Antagonists (AID 488983;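 note: calcium flux response to an EC80 dopamine challenge measured with no-wash dye; nearly all actives have a fitted effect of over 65% in size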; note: potency is the fitted concentration of half-maximal effect)). Conditions: D1 receptor cell assay, antagonist mode, qHTS titration; series mostly up to 41.8 µM.
In short: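 Calcium flux readout, no-wash dye, inducible HEK293 T-REx D1 line (force-coupled). Compound added after 10 s baseline, 180 s kinetic read; then dopamine at EC80, further 180 s read.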
For `O=C1NC(=O)C(c2ccccc2)(c2ccccc2)N1`, the Potency was “inactive”. With `COc1ccc(Cc2nccc3cc(OC)c(OC)cc23)cc1OC` the Potency was “inactive”. With `COc1ccccc1N1CCN(CCCNc2cc(=O)n(C)c(=O)n2C)CC1` the Potency was “inactive”. In the case of `CCCCCN(C)CCC(O)(P(=O)(O)O)P(=O)(O)O`, the Potency is reported as “inactive”. With `COC(=O)[C@@H]1[C@H]2C[C@H]3c4[nH]c5ccccc5c4CCN3C[C@@H]2CC[C@@H]1O` the Potency was 17.8 µM (active). With `CCN(CC)CCNC(=O)c1ccc(N)cc1` the Potency was “inactive”. For `O=C(NCCN1CCOCC1)c1ccc(Cl)cc1`, the Potency was “inactive”. With `CC(=O)CCCCn1c(=O)c2c(ncn2C)n(C)c1=O` the Potency was “inactive”. `CC(=O)c1ccc(S(=O)(=O)NC(=O)NC2CCCCC2)cc1` was tested, and the Potency was “inactive”. In the case of `CCN(CC)C(=O)c1ccc(O)c(OC)c1`, the Potency is reported as “inactive”. In the case of `O=C(O)CCc1nc(-c2ccccc2)c(-c2ccccc2)o1`, the Potency is reported as “inactive”. `CCN(CC)CCOC(=O)c1ccc(N)cc1` was tested, and the Potency was “inactive”. `CN(C)CCC(c1ccccc1)c1ccccn1` (centres undefined) was tested, and the Potency was “inactive”. With `CC(C)NCC(O)COc1cccc2[nH]ccc12` (centres undefined) the Potency was “inactive”. In the case of `CCN1CCC[C@H]1CNC(=O)c1cc(S(N)(=O)=O)ccc1OC`, the Potency is reported as “inactive”. For `C[N+](C)(C)CCCCCC[N+](C)(C)C`, the Potency was “inactive”. `Cc1cccc(C)c1OCC(C)N` (centres undefined) was tested, and the Potency was “inactive”. With `CCCNC(=O)NS(=O)(=O)c1ccc(Cl)cc1` the Potency was “inactive”. In the case of `O=C1NCC2(CCN(CCc3ccccc3)CC2)O1`, the Potency is reported as “inactive”. For `NCCS`, the Potency was “inactive”. For `NC(N)=Nc1nc(CSCC/C(N)=N/S(N)(=O)=O)cs1`, the Potency was “inactive”. With `Clc1ccc(Cn2c(CN3CCCC3)nc3ccccc32)cc1` the Potency was “inactive”.
